These results are taken from ChEMBL document CHEMBL4513146, “CO-ADD screening of Karazin Kharkiv National University (Ukraine) compounds”.

Entries with a potency or affinity are not part of this list.

One test deals with Staphylococcus aureus. As to conditions: Concentration 32 ug.mL-1;; ASSAY_TEST Inhibition of Bacterial Growth; detection method Absorption (OD600); MEDIA CAMHB; plate type 384well; NBS; CORNING #3640; time 18 hr.
For another test, the system named is Escherichia coli. As to conditions: Concentration 32 ug.mL-1;; ASSAY_TEST Inhibition of Bacterial Growth; detection method Absorption (OD600); MEDIA CAMHB; plate type 384well; NBS; CORNING #3640; time 18 hr.

`CCC(Sc1nnc2c(=O)n(-c3ccc(C)c(C)c3)ccn12)C(=O)Nc1cc(OC)ccc1OC` (centres undefined): the figures for the Inhibition with Staphylococcus aureus and with Escherichia coli were -17.77% and -11.35%, respectively.
In the case of `Cc1cccc(C)c1NC(=O)Cn1nc2ccc(SCc3ccc(Cl)cc3)nn2c1=O`, the Inhibition (in general, the relative decrease from the control value, in per cent) is reported as -3.66% in the test on Staphylococcus aureus and -13.3% in the test on Escherichia coli.
Take `COc1ccccc1-n1ccn2c(SCC(=O)Nc3ccc4c(c3)OCO4)nnc2c1=O`: the Inhibition was 7.67% in the test on Staphylococcus aureus and -8.08% with Escherichia coli.
The corresponding values for `CC(C)Sc1ccc2nn(CC(=O)Nc3ccc(F)cc3Cl)c(=O)n2n1` are -4.06% and -3%.
The corresponding values for `COc1cccc(-c2noc(Cn3nc4ccc(-c5ccccc5)nn4c3=O)n2)c1OC` are 13.66% and -2.67%.
Consider `Cc1ccc(NC(=O)CSc2nc3ccccc3n3c(C)nnc23)cc1C`, for which the Inhibition in the test with Staphylococcus aureus was -20.91%; with Escherichia coli, -12.4%.
For `C=Cc1ccc(CN(c2ccc(C(C)C)cc2)S(=O)(=O)c2cccn3cnnc23)cc1`, the results for the Inhibition in the test with Staphylococcus aureus and with Escherichia coli were 7.94% and 0.1%, respectively.
`Cc1cccc(Sc2nc3ccccc3n3c(=O)n(CC(=O)Nc4c(C)cc(C)cc4C)nc23)c1`: the Inhibition was 8.94% with Staphylococcus aureus and -2.19% in the test with Escherichia coli.
As to `Cc1ccccc1Cn1nc2ccc(-c3ccccc3)nn2c1=O`, the Inhibition in the test on Staphylococcus aureus is listed as 10.41%; with Escherichia coli, 1.97%.
For the compound `COc1ccc(NC(=O)CSc2nc3ccccc3n3c(C(C)C)nnc23)c(OC)c1`, the results for the Inhibition in the test on Staphylococcus aureus and with Escherichia coli were 1.68% and -5.84%, respectively.
For `CC(C)(C)NC(=O)Cn1nc2n(Cc3cccs3)c(=O)c3sccc3n2c1=O`, the values for the Inhibition with Staphylococcus aureus and with Escherichia coli were -26.19% and -5.05%, respectively.
As for `CC(C)c1ccc(N(Cc2cc(F)cc(F)c2)S(=O)(=O)c2cccn3cnnc23)cc1`, the results for the Inhibition in the test on Staphylococcus aureus and in the test with Escherichia coli were 8.68% and -1.47%, respectively.
